# Reference: PubChem BioAssay (NCATS)
# Inconclusive results are not listed. A call without a number means that no potency is given here. Calls of active or inactive are those of the source. Calls come from the whole dose curve; as a rule, active = well fitted curve in the direction sought with a large enough effect; inconclusive = small, poorly fitted or top-dose-only effect, or another doubt; inactive = no such curve, though single readings can be large; an effect the other way counts as inactive or inconclusive.
# Tests used:
# [1] = target: Glutathione peroxidase 1 (Homo sapiens) (UniProt P07203); test: Primary qHTS Assay for Inhibitors of Recombinant Selenoprotein Glutathione Peroxidase 1 (GPX1) (AID 1845191); note: nearly all actives have a fitted effect of over 65% in size
# Outline: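 GR-coupled readout: NADPH consumption tracked by fluorescence, ex 340/em 450 nm, at t=0 and after 15 min at RT. Final mix 10 nM GPX1, 1 mM GSH, 0.5 mM CHP, 0.5 mM NADPH, 100 nM GR, 0.01% BSA, following 30 min enzyme–compound preincubation.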
# [2] = target: Phospholipid hydroperoxide glutathione peroxidase GPX4 (Homo sapiens) (UniProt P36969); test: Primary qHTS Assay for Inhibitors of Recombinant Selenoprotein Glutathione Peroxidase 4 (GPX4) (AID 1845192); note: nearly all actives have a fitted effect of over 65% in size
# Outline: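 Steps: GPX4 plus compound, 30 min RT; add GR/GSH/NADPH master mix; start with cumene hydroperoxide; read 340/450 nm fluorescence at 0 and 15 min. Finals were 200 nM GPX4, 1 mM GSH, 0.5 mM CHP, 0.5 mM NADPH, 100 nM GR.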
# [3] = target: Luciferin 4-monooxygenase (Photinus pyralis) (UniProt P08659); test: Primary firefly luciferase (FLuc) qHTS assay for identification of artifact compounds. (AID 1845220); settings: outcome: dose series up to 54.1 µM; note: nearly all actives have a fitted effect of over 60% in size
# Outline: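 Enzymatic FLuc inhibition assay: compounds pre-exposed to luciferin/ATP (10 uM each) for 15 min, then purified P. pyralis enzyme at 10 nM added. Read-out: luminescence at 5 min.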
# [4] = Primary fluorescence-based thiol-reactive (MSTI) qHTS assay for identification of artifact compounds. (AID 1845221);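 note: series mostly up to about 54 µM; thiol-reactive compounds lower the probe fluorescence signal; nearly all actives have a fitted effect of over 65% in size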
# Outline: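 One-hour, room-temperature, dark incubation of compound with 4 uM MSTI in PBS (pH 7.4, 2% DMSO) precedes a fluorescence read at 525 nm excitation, 598 nm emission; Hill-equation fitting yields concentration-response values.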
# [5] = Primary redox qHTS assay for identification of artifact compounds. (AID 1845223)
# Outline: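 Redox-cycling detection via DTT (250 uM final) oxidation coupled to Amplex Red (25 uM)/HRP (250 mU/mL) in HBSS. 15 min preincubation plus 30 min after DTT, room temperature. Ex/Em 525/598 nm; 4-parameter Hill fit against DMSO and 10 uM DA3003.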
# [6] = Quantitative High-Throughput drug screen in 47 multiple myeloma cell lines against the NCATS MIPE library collection: Delta47_JCRB cell viability assay (AID 1918925; note: potency is the fitted concentration of half-maximal effect; nearly all actives have a fitted effect of over 45% in size)
# Outline: (§1)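 We plated 500 myeloma cells per well, pinned in MIPE 4.0 compounds, and incubated for 48 hours at 37C. ATP was then quantified with CellTiter-Glo, with DMSO and media-only wells defining 100% and 0%.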
# [7] = Quantitative High-Throughput drug screen in 47 multiple myeloma cell lines against the NCATS MIPE library collection: EJM_DSMZ cell viability assay (AID 1918926; note: nearly all actives have a fitted effect of over 30% in size; note: potency is the fitted concentration of half-maximal effect)
# Outline: as §1
# [8] = Quantitative High-Throughput drug screen in 47 multiple myeloma cell lines against the NCATS MIPE library collection: AMO1_DSMZ cell viability assay (AID 1918927; note: nearly all actives have a fitted effect of over 30% in size; note: potency is the fitted concentration of half-maximal effect)
# Outline: as §1
# [9] = Quantitative High-Throughput drug screen in 47 multiple myeloma cell lines against the NCATS MIPE library collection: ARD_JJKsccE7 cell viability assay (AID 1918929; note: potency is the fitted concentration of half-maximal effect)
# Outline: as §1
# [10] = Quantitative High-Throughput drug screen in 47 multiple myeloma cell lines against the NCATS MIPE library collection: Karpas620_DSMZ cell viability assay (AID 1918959); note: nearly all actives have a fitted effect of over 30% in size; note: potency is the fitted concentration of half-maximal effect
# Outline: (§2)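 Steps: seed 500 cells per well; pin-transfer MIPE 4.0 library; incubate 48 h at 37C, 5% CO2, humidified; add CellTiter-Glo, 5 min room temperature; read luminescence.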
# [11] = Quantitative High-Throughput drug screen in 47 multiple myeloma cell lines against the NCATS MIPE library collection: KMM1_JCRB cell viability assay (AID 1918960); note: nearly all actives have a fitted effect of over 30% in size; note: potency is the fitted concentration of half-maximal effect
# Outline: (§3)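 Viability screen: myeloma cells (500/well) incubated 48 h at 37 °C, humidified 5% CO2, with pinned library compounds; CellTiter-Glo added, luminescence read; DMSO wells set 100%, medium-only wells 0%.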
# [12] = Quantitative High-Throughput drug screen in 47 multiple myeloma cell lines against the NCATS MIPE library collection: KHM11_PLB cell viability assay (AID 1918962); note: nearly all actives have a fitted effect of over 35% in size; note: potency is the fitted concentration of half-maximal effect
# Outline: as §2
# [13] = Quantitative High-Throughput drug screen in 47 multiple myeloma cell lines against the NCATS MIPE library collection: JIM3_ECACC cell viability assay (AID 1918963; note: nearly all actives have a fitted effect of over 35% in size; note: potency is the fitted concentration of half-maximal effect)
# Outline: as §2
# [14] = Quantitative High-Throughput drug screen in 47 multiple myeloma cell lines against the NCATS MIPE library collection: JIM1_ECACC cell viability assay (AID 1918964; note: potency is the fitted concentration of half-maximal effect)
# Outline: as §1
# [15] = Quantitative High-Throughput drug screen in 47 multiple myeloma cell lines against the NCATS MIPE library collection: INA6_PLB cell viability assay (AID 1918965; note: potency is the fitted concentration of half-maximal effect; nearly all actives have a fitted effect of over 55% in size)
# Outline: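 CellTiter-Glo luminescence (ATP) after 48 h compound exposure, 37C/5% CO2; 500 cells/well; MIPE 4.0 approved/investigational drugs pinned in; DMSO = 100%, media only = 0% viability.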
# [16] = Quantitative High-Throughput drug screen in 47 multiple myeloma cell lines against the NCATS MIPE library collection: H1112_PLB cell viability assay (AID 1918967; note: nearly all actives have a fitted effect of over 30% in size; note: potency is the fitted concentration of half-maximal effect)
# Outline: as §1
# [17] = target: Metallo-beta-lactamase type 2 (Klebsiella pneumoniae) (UniProt C7C422); test: qHTS to identify inhibitors of the New Delhi Metallo-beta-lactamase (NDM): assay validation screen against the NCATS LOPAC Collection (AID 1794843);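 note: nitrocefin turnover by NDM-1 measured as 485 nm absorbance at plateau; series mostly up to about 38 µM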
# Outline: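 Nitrocefin hydrolysis (50 uM substrate stock) by NDM-1, 2 nM final, was followed by 485 nm absorbance after compound preincubation; buffer was 50 mM HEPES pH 7.0, 1 uM ZnSO4, 0.01% Tween20.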
# [18] = Quantitative High-Throughput drug screen in 47 multiple myeloma cell lines against the NCATS MIPE library collection: ARP1_JJKsccF8 cell viability assay (AID 1918928; note: nearly all actives have a fitted effect of over 40% in size)
# Outline: as §3
# [19] = tested on: Nanoluciferase (engineered Oplophorus gracilirostris luciferase); test: Primary Nanoluciferase (NLuc) qHTS assay for identification of artifact compounds. (AID 1845222);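 note: NLuc secreted into diluted conditioned medium of S16 cells; series mostly up to about 54 µM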
# Outline: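 S16 cell supernatant NLuc, 1:55; cpds qHTS; 15 min RT dark; Nano-Glo substrate 1:100, 5 min; luminescence; Hill fit of % inhibition.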
# [20] = Quantitative High-Throughput drug screen in 47 multiple myeloma cell lines against the NCATS MIPE library collection: FR4_PLB cell viability assay (AID 1918924; note: nearly all actives have a fitted effect of over 35% in size)
# Outline: as §2
# Sequence of Phospholipid hydroperoxide glutathione peroxidase GPX4 (Homo sapiens) (P36969 whole entry, looked up): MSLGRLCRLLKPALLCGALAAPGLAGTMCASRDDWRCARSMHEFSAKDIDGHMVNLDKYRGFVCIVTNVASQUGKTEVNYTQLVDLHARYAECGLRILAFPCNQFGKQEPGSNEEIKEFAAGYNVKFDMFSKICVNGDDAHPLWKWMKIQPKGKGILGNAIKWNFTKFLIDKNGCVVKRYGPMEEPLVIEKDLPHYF
# Sequence of Glutathione peroxidase 1 (Homo sapiens) (P07203 whole entry, looked up): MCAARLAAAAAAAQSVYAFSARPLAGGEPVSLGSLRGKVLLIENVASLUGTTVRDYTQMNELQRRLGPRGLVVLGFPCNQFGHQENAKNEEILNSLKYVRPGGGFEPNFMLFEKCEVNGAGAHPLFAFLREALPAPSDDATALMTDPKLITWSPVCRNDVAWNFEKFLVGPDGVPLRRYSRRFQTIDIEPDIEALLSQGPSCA
# Sequence of Metallo-beta-lactamase type 2 (Klebsiella pneumoniae) (C7C422 whole entry, looked up): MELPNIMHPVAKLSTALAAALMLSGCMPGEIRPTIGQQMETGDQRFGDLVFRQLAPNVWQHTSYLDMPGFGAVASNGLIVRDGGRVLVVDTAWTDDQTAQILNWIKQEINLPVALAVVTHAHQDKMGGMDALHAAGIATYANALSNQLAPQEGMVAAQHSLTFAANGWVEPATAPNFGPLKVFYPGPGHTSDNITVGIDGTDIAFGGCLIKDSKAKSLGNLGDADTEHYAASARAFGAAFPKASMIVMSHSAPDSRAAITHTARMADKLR
smiles,measurement,setting,value
CS(=O)(=O)CCNCc1ccc(-c2ccc3ncnc(Nc4ccc(OCc5cccc(F)c5)c(Cl)c4)c3c2)o1,Potency,[1],inactive
same,Potency,[2],inactive
same,outcome,[3],inactive
same,outcome,[4],inactive
same,outcome,[5],inactive
same,Potency,[6],0.235 µM (active)
same,Potency,[7],0.0235 µM (active)
same,Potency,[8],2.35 µM (active)
same,Potency,[9],6.62 µM (active)
same,Potency,[10],18.7 µM (active)
same,Potency,[11],13.2 µM (active)
same,Potency,[12],4.69 µM (active)
same,Potency,[13],1.18 µM (active)
same,Potency,[14],6.62 µM (active)
same,Potency,[15],3.32 µM (active)
same,Potency,[16],0.0743 µM (active)
O=C(c1ccc(OCCN2CCCCC2)cc1)c1c(-c2ccc(O)cc2)sc2cc(O)ccc12,outcome,[17],inactive
same,Potency,[2],inactive
same,Potency,[6],23.5 µM (active)
same,Potency,[8],20.9 µM (active)
same,Potency,[9],26.4 µM (active)
same,Potency,[10],26.4 µM (active)
same,Potency,[11],20.9 µM (active)
same,Potency,[14],37.2 µM (active)
same,Potency,[15],18.7 µM (active)
CCCNCC(O)COc1ccccc1C(=O)CCc1ccccc1 (stereo not given),outcome,[17],inactive
same,Potency,[2],inactive
same,Potency,[18],inactive
same,Potency,[13],inactive
same,Potency,[16],inactive
COc1ccc(CCN(C)CCCC(C#N)(c2ccc(OC)c(OC)c2)C(C)C)cc1OC (stereo not given),Potency,[1],inactive
same,Potency,[2],inactive
CC1(C)O[C@H]2CC(=O)OC[C@]23[C@H]2CC[C@@]4(C)[C@H](c5ccoc5)OC(=O)[C@H]5O[C@]54[C@]2(C)C(=O)C[C@@H]13,Potency,[1],inactive
same,Potency,[2],inactive
same,outcome,[3],inactive
same,outcome,[4],inactive
same,outcome,[19],inactive
same,Potency,[20],inactive
same,Potency,[7],inactive
same,Potency,[8],inactive
same,Potency,[18],inactive
same,Potency,[10],inactive
same,Potency,[11],inactive
same,Potency,[12],inactive
same,Potency,[13],inactive
same,Potency,[14],inactive
same,Potency,[16],inactive
CCCCc1oc2ccccc2c1C(=O)c1cc(I)c(OCCN(CC)CC)c(I)c1,outcome,[17],inactive
same,Potency,[2],inactive
same,Potency,[6],13.2 µM (active)
same,Potency,[8],8.33 µM (active)
same,Potency,[11],6.62 µM (active)
same,Potency,[14],18.7 µM (active)
same,Potency,[15],16.6 µM (active)
CC12CC3CC(C)(C1)CC(N)(C3)C2,Potency,[1],inactive
same,Potency,[2],inactive
same,Potency,[18],inactive
same,Potency,[10],inactive
same,Potency,[14],inactive
same,Potency,[15],20.9 µM (active)
